Experimental data: PubChem BioAssay (NCI)
This is part of a sample that, as a whole, favours compounds with a hit. Of some 83,000 tested, about 20% had one in any assay.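 Interpretation: 100, growth as untreated; towards 0, rising growth inhibition; 0, no net growth; 0 to -100, cell death. Compounds scoring below 10 were considered active.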 Active and inactive are the calls of the source.

Tests used:
Test in all cases: NCI-60 one-dose screen, 48 h (100 = growth as untreated, 0 = no growth, -100 = all killed)
Conditions in all cases: 10 µM unless noted
[1] = test system: SR leukemia
[2] = test system: RPMI-8226 leukemia
[3] = test system: OVCAR-8 ovarian
[4] = test system: OVCAR-5 ovarian
[5] = test system: OVCAR-4 ovarian
[6] = test system: SK-OV-3 ovarian
[7] = test system: IGROV1 ovarian
[8] = test system: OVCAR-3 ovarian
[9] = test system: HS 578T breast
[10] = test system: NCI/ADR-RES ovarian

Measured: growth

Cc1ccc(=O)n(-c2ccc(Br)cc2F)c1
inactive: [1] 108% | [2] 101% | [3] 99% | [4] 105% | [5] 97.3% | [6] 90.4% | [7] 97.6% | [8] 109% | [9] 100% | [10] 104%

C=C1C(=O)O[C@H]2[C@H]1CC/C(COC(=O)c1ccc(Cl)nc1)=C\CC[C@@]1(C)O[C@@H]21
active: [1] -13.2% | [2] -30% | [3] -8.23% | [8] -42.1%
inactive: [4] 27.2% | [5] 27.9% | [6] 99.3% | [7] 13.1% | [9] 61.2% | [10] 42.1%

COc1ccc2c(c1)OC(N)=C(C#N)C2c1ccc(F)c(F)c1 (stereo not given)
inactive: [1] 12.2% | [3] 33.9% | [4] 51.6% | [5] 73.6% | [6] 29% | [7] 53.5% | [8] 15.6% | [9] 35.7% | [10] 17.9%
active: [2] 7.58%

CCN(CC)CCNc1ccc([N+](=O)[O-])c2sc3cc(Cl)ccc3c(=O)c12
active: [1] 9.3% | [2] 3.51% | [3] 3.32% | [5] -37.6%
inactive: [4] 38.7% | [6] 86.3% | [7] 15.1% | [8] 71.5% | [9] 80.2% | [10] 33.9%

COc1ccc(C(=O)Cn2cnc3c(Nc4cc(C(=O)Nc5ccc(N6CCN(CCO)CC6)cc5)ccc4C)ncnc32)cc1
inactive: [1] 83.7% | [2] 96.7% | [3] 104% | [4] 104% | [5] 106% | [6] 99.2% | [7] 110% | [8] 100% | [9] 97.7% | [10] 104%

Cc1cc(N2CCOCC2)nc(N(CCNc2ccnc3cc(Cl)ccc23)Cc2ccco2)n1
inactive: [3] 34.6% | [4] 101% | [5] 37.2% | [6] 91.1% | [7] 40.7% | [9] 64% | [10] 50.8%
active: [1] -22.6% | [2] -21.6% | [8] -64.3%

CN(CCNCc1ccccn1)CCNCc1ccccn1
active: [1] 9.92% | [4] -1.39% | [5] -17.3% | [6] -23% | [8] -37.1% | [10] 4.32%
inactive: [2] 18.9% | [3] 13.5% | [7] 26.9% | [9] 48.9%

COC(=O)c1ccc(NC(N)=NCC(C)(C)COc2ccc(C(F)(F)F)cc2)nc1
active: [1] -32.3%
inactive: [2] 10.9% | [3] 52.2% | [4] 72% | [5] 40.6% | [6] 106% | [7] 21.3% | [8] 50% | [9] 86.3% | [10] 44.6%

CCOC(=O)C(C)(CSSCC(C)(NC(=O)c1ccc2ccccc2c1)C(=O)OCC)NC(=O)c1ccc2ccccc2c1 (stereo not given)
inactive: [1] 61.2% | [2] 93.4% | [3] 90.6% | [4] 127% | [5] 104% | [6] 107% | [7] 93.3% | [8] 110% | [9] 118% | [10] 105%

Nc1c(C(=O)O)[nH]c(=O)[nH]c1=O
inactive: [1] 90.2% | [2] 99.9% | [3] 108% | [4] 105% | [5] 111% | [6] 102% | [7] 112% | [8] 105% | [9] 102% | [10] 108%

CCOC(=O)C1=C(N)Oc2cc(OC)ccc2C1c1ccc(F)c(F)c1 (stereo not given)
inactive: [1] 12.7% | [3] 36% | [4] 56.9% | [5] 69.4% | [6] 22.8% | [7] 54.1% | [8] 17.7% | [9] 28.4% | [10] 25.5%
active: [2] 6.63%

Cl[C@@H]1CCO[C@H](c2cc3ccccc3c3ccccc23)C1
inactive: [1] 93.8% | [2] 83.3% | [3] 98.9% | [4] 91.5% | [5] 94.8% | [6] 97.2% | [7] 97.9% | [8] 108% | [9] 103% | [10] 103%

CC(C)CNCC(O)COc1ccc(C(C)(C)c2ccc(OCC(O)CNCC(C)C)cc2)cc1 (stereo not given)
inactive: [3] 53.4% | [4] 80.8% | [5] 81% | [6] 86.9% | [7] 47.4% | [8] 44.5% | [9] 65.4% | [10] 86.7%
active: [1] -38.7% | [2] -9.88%

CCc1c(C)c2cc(-n3c(-c4ccc(OC)cc4)csc3=N)c(O)c(C)c2oc1=O
active: [1] 3.54% | [2] -9.39% | [8] 9%
inactive: [3] 17.9% | [4] 44% | [5] 12.3% | [6] 43.8% | [7] 25.1% | [9] 24.5% | [10] 11.4%

O=S(=O)(O)c1ccc(F)cc1
inactive: [1] 101% | [2] 100% | [3] 116% | [4] 111% | [5] 105% | [6] 102% | [7] 98.8% | [8] 106% | [9] 102% | [10] 104%

Cc1cc(-c2ccccc2)nc2ccccc12
inactive: [1] 97.1% | [2] 83.3% | [3] 98.1% | [4] 115% | [5] 90.1% | [6] 74.9% | [7] 92.5% | [8] 105% | [9] 97.3% | [10] 102%

COc1ccc(/C(Cl)=N/N=C(\Cl)c2cc(OC)c(OC)c(OC)c2)cc1OC(C)=O
inactive: [1] 77.4% | [2] 89.4% | [3] 79.9% | [4] 107% | [5] 99.4% | [6] 80% | [7] 105% | [8] 101% | [9] 90.4% | [10] 89.1%

CC1(C)CC(=O)C2=C(C1)OC1=C(C(=O)CC(C)(C)C1)C2c1ccc(OCc2cn(-c3ccc(F)cc3F)nn2)cc1
inactive: [1] 58.6% | [2] 92.7% | [3] 95.3% | [4] 124% | [5] 94.4% | [6] 100% | [7] 102% | [8] 95.3% | [9] 96.2% | [10] 94%

COC(=O)CCCNS(=O)(=O)c1cc(C(=O)Nc2ccc(NC(=O)c3cc(S(=O)(=O)NCCCC(=O)OC)c(O)c(O)c3O)cc2)c(O)c(O)c1O
inactive: [1] 70.4% | [2] 96% | [3] 73.6% | [4] 107% | [5] 98.3% | [6] 83.8% | [7] 100% | [8] 102% | [9] 100% | [10] 94.2%

NC(=NCCCOc1ccc(F)cc1)Nc1ccc(Cl)c(Cl)c1
inactive: [1] 52.1% | [2] 39.1% | [3] 88.6% | [4] 81.5% | [5] 59.9% | [6] 99.8% | [7] 45.9% | [8] 73.3% | [9] 65.7% | [10] 69.9%

O=[N+]([O-])c1ccc(NS(=O)(=O)c2ccccc2)c2ccccc12
inactive: [1] 51.6% | [2] 11.7% | [3] 63.1% | [4] 84.4% | [5] 40.6% | [6] 34.7% | [7] 30.2% | [8] 25.5% | [9] 48% | [10] 51%

O=[N+]([O-])c1ccc(NS(=O)(=O)c2cc(Cl)ccc2Cl)c2ccccc12
inactive: [1] 60.1% | [2] 14.1% | [3] 79.5% | [4] 89.1% | [5] 54% | [6] 59.6% | [7] 82.3% | [8] 33.7% | [9] 54.3% | [10] 59.3%

O=C1C(Cl)=C(Nc2cccc3cc4ccccc4nc23)C(=O)c2ccccc21
inactive: [1] 45.1% | [2] 48.7% | [3] 32.6% | [4] 53.8% | [5] 55.4% | [6] 44.3% | [7] 37.2% | [8] 64.4% | [9] 95.2% | [10] 42.8%

O=C1OC(c2ccc(-c3ccccc3)cc2)=C/C1=C/C=C/c1ccccc1
inactive: [1] 98.3% | [2] 95% | [3] 103% | [4] 91.3% | [5] 95% | [6] 102% | [7] 99% | [8] 99.3% | [9] 86.9% | [10] 114%

CCc1c(C)c2cc3nc(NCc4ccccc4)oc3c(C)c2oc1=O
inactive: [1] 73.5% | [2] 71.6% | [3] 62.5% | [4] 89.7% | [5] 33.9% | [6] 39.5% | [7] 76.2% | [8] 87% | [9] 67.1% | [10] 51.2%

Cc1cccc(Cc2cnc(NC(=O)CCc3ccc(C)o3)s2)c1
active: [1] 5.14% | [2] 5.07% | [8] 2.58%
inactive: [3] 20.3% | [4] 35.7% | [5] 53.3% | [6] 24.5% | [7] 32.2% | [9] 27.6% | [10] 17.2%

Fc1ccc(Nc2ncnc3ccc(-c4cn[nH]c4)cc23)cc1Cl
active: [1] 0.823% | [6] -11.6% | [7] 5.6%
inactive: [2] 38.9% | [3] 44.1% | [4] 75.7% | [5] 55.5% | [8] 50.6% | [9] 31.4% | [10] 51.6%
